Assay outcomes (PubChem)
In the library only some 19% were active in any assay of this set; here they are far more common.
IL-1B inflam inh: inhibitors of inflammasome signaling (IL-1 beta secretion); actives 4.7% (n = 360,000); THP-1 LPS/ATP IL-1B secretion, AlphaLISA, 16 h; hits give low values; activity change, % at 57.5 µM; AID 743279; in the data active = activity change below about -50%; inconclusive = mostly about -30% to -49%
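Secreted IL-1B measured by AlphaLISA bead assay after 16 h compound exposure of THP-1 cells; compounds (final up to 57.5 uM) added 1 h before LPS (250 ng/mL) and ATP (1.25 mM) stimulation; lower signal means less secretion.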
TDP1 cell noCPT: qHTS for Inhibitors of human tyrosyl-DNA phosphodiesterase 1 (TDP1): qHTS in cells in absence of CPT; DT40 Tdp1-/- hTDP1 cells, no CPT, ATP luminescence, 48 h; Potency, µM (highest dose often 46.2 µM), most hits filed as inhibitors; actives 15% (n = 420,000); AID 686978, 2013; note: nearly all actives have a fitted effect of over 55% in size
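Cells were dispensed at 400 per well, compounds added by pin tool, plates incubated ≥48 hr at 37 °C, then CellTiter-Glo added for 30 min at room temperature before luminescence reading. Line: DT40 Tdp1-/- complemented with hTDP1; camptothecin omitted.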
HT1080 IDH1KD tx: toxicity to HT-1080 IDH1 knockdown cells (counter line); HT-1080 IDH1 knockdown viability, ATP luminescence, 48 h; Potency, µM (series often up to 46.1 µM), actives largely listed as cytotoxic; actives 2% (n = 360,000)
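Assay cells: HT-1080 with IDH1 knockdown, 750 per well, RPMI/5% FBS. Exposure: 48 h at 37 °C following 2 h pre-incubation. Read: CellTiter-Glo luminescence; fitted concentration-response, curve class assigned.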
DT40 TDP1 CPT: DT40-hTDP1 cell growth loss with CPT; chicken DT40 Tdp1-/-;hTDP1 cells + 20 nM CPT, ATP luminescence, 48 h; Potency, µM (highest dose often 46.2 µM), actives largely listed as inhibitors; actives 12% (n = 420,000); note: nearly all actives have a fitted effect of over 55% in size
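Chicken DT40 Tdp1-/- cells complemented with human TDP1, 400 cells/well, exposed to compounds plus 20 nM camptothecin for at least 48 h at 37 C; viability read as ATP content by CellTiter-Glo luminescence.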
uPA generation: blocks generation of uPA at the cell surface; cell surface uPA generation assay, qHTS; Potency, µM (doses to about 38.3 µM), actives largely listed as inhibitors; actives 0.31% (n = 330,000); AID 540303; active = well fitted inhibition curve with a large enough effect; inconclusive = small, poorly fitted or top-dose-only effect; inactive = no such curve, though single readings can be large or run the other way; tested in mouse RAW 264.7 cells; note: nearly all actives have a fitted effect of over 55% in size
HT1080-NT tox: kills 2HG-producing HT-1080-NT fibrosarcoma cells. HT-1080-NT fibrosarcoma viability, CellTiter-Glo ATP luminescence, 48 h. Potency, µM (doses to about 46.1 µM), most hits filed as cytotoxic. actives 1.6% (n = 360,000). AID 686970;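 note: NT is the 2HG producing partner of a matched IDH1 knockdown line; nearly all actives have a fitted effect of over 55% in size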
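HT-1080-NT fibrosarcoma cells (2HG-overproducing), 750 cells/well in RPMI with 5% FBS, dosed after 2 h and incubated 48 h at 37C. CellTiter-Glo luminescence normalized to DMSO and no-cell wells; concentration-response curves fitted and classed.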
Hits are given with their value; n = inactive; u = inconclusive; x = not tested or not shown; [ ] = another dose, or the depositor's remark. Unless noted, calls come from the whole dose curve; as a rule, active = well fitted curve in the direction sought with a large enough effect; inconclusive = small, poorly fitted or top-dose-only effect, or another doubt; inactive = no such curve, though single readings can be large; an effect the other way counts as inactive or inconclusive.

SMILES | IL-1B inflam inh | TDP1 cell noCPT | HT1080 IDH1KD tx | DT40 TDP1 CPT | uPA generation | HT1080-NT tox
CCn1c(-c2ccccc2F)nc2cc(NC(C)=O)cc(C(=O)N3CCCCC3c3nccn3C)c21 (stereo not drawn) | x | n | x | n[9.04 µM] | x | x
Cc1nc(S(=O)(=O)N2CCN(c3cccc(Cl)c3)CC2)cn1C | x | n | x | n | x | x
Cc1cc(OCC(=O)NCC(c2cccs2)N2CCOCC2)ccc1C(C)C (stereo not drawn) | -57 | u | n | u | n | n
CCOC(=O)Nc1sc2c(c1C(N)=O)CCC(C)C2 (stereo not drawn) | n | n | n | n | n | n
CC(C)OP(=O)(Nc1cccc2ccccc12)OC(C)C | n | n | n | n | n | n
COc1cccc(C(=O)N(C)CC(=O)Nc2ccc(F)c(F)c2F)c1 | n | n | n | n | n | n
Cc1ccccc1OCC(=O)Nc1ccccc1N1CCCCC1 | n | 21µM | u | u | x | n
Cc1cc2c(NCc3ccccc3)ncnc2s1 | u | 6.5µM | u | u | n | n
C/C(=N\NC(=O)Cc1ccc(Cl)cc1)c1ccccc1O | n | 0.164µM | 5.17µM | u | n | u
O=C(COc1ccccc1)NCc1nnc2c3ccccc3c(-c3ccccc3)nn12 | n | u | n | u | n | n
CS(=O)c1ccccc1-c1nc(-c2cccc(Cl)c2)no1 (stereo not drawn) | n | 16µM | n | u | n | n
CCOC(=O)C1CCCN(C(=O)c2ccc(F)c(C)c2)CC1 (stereo not drawn) | n | n | n | u | x | n
COc1cccc(C(NC(C)=O)c2nc(-c3ccc(OC)nc3)cs2)c1 (stereo not drawn) | -73.5 | u | n | u | x | n
N#Cc1ccccc1COC(=O)c1ccc2c(c1)OCCO2 | -50 | n | n | u | n | n
COc1ccc(C2Nc3ccccc3C(=O)N2Cc2ccccc2)cc1COc1ccccn1 (stereo not drawn) | n | n | n | u | n | n
COc1ccc(CN(C(=O)c2cc(=O)c3ccccc3o2)C2CCS(=O)(=O)C2)cc1OC (stereo not drawn) | n | u | n | n | n | n
CCc1ccccc1NC(=O)c1cnc2sc(N3CCOCC3)nn2c1=O | x | n | x | n | x | x
O=c1[nH]c(/C=C/c2ccc(OC(F)F)cc2)nc2c1cnn2-c1ccccc1 | -56.1 | u | n | u | n | n
CN1CCCC(CNC(=O)c2cnn(-c3nccc(-c4cccs4)n3)c2C2CC2)C1 (stereo not drawn) | x | n | x | n[9.04 µM] | x | x
COc1ccc(CCNC(=O)c2ccc3c(c2)N(Cc2ccc(F)cc2)CCS3)c(OC)c1 | -55 | 13µM | n | 15µM | n | n
CN(C(=O)c1cc2c(=O)oc3ccccc3c2s1)c1ccc(F)cc1 | x | n | x | n | x | x
CCC(=O)C1=C(c2ccc(OC)c(OC)c2)N(C(=O)CC)n2c(nnc2-c2ccc(C)cc2)S1 | x | n | x | n | x | x
CCOC(=O)C1CCN(C(=O)COc2ccc(Cl)cc2Cl)CC1 | n | n | n | n | n | n
Cc1nn(C(C)C(=O)N2CCN(c3ccc(Cl)cc3)CC2)c(=O)c2cc3occc3n12 (stereo not drawn) | x | 16.4µM | x | u | x | x
BrC(=C\c1ccccc1)/C=N/n1cnnc1 | n | 0.58µM | 21µM | 0.29µM | u | 16µM
SMILES | IL-1B inflam inh | TDP1 cell noCPT | HT1080 IDH1KD tx | DT40 TDP1 CPT | uPA generation | HT1080-NT tox
COC(=O)[C@]12CCCCC=C1N(Cc1ccccc1)C(=O)[C@H](CC(=O)NCCc1ccccc1OC)C2 | n | u | n | u | x | n
O=C(Nc1ccc(Cl)cc1)c1csc(Cc2ccccc2)n1 | n | n | n | n | n | n
CCCCN1C(=O)C(CC(=O)NCCc2ccccn2)CC(C(=O)N2CCCCCC2)=C1C (stereo not drawn) | x | n | n | n | x | n
CCCCC1Cc2[nH]c(=S)[nH]c(=O)c2C(c2ccc(F)cc2)O1 (stereo not drawn) | n | n | n | n | x | n
COc1ccc(C(=O)NCCc2sc(-c3ccc(Cl)cc3)nc2C)c(OC)c1 | x | u | x | 16µM | x | x
COc1cc(-c2noc(CN3CCN(c4cccc(Cl)c4)CC3)n2)cc(OC)c1OC | x | 21µM | x | 16µM | x | x
Cc1ccc(-n2c(-c3ccc(Br)cc3)nc3c(cnn3-c3ccccc3)c2=O)cc1 | x | 20.6µM | x | u | x | x
CCC(=O)c1ccc(OCC(=O)Nc2ccccc2N2CCOCC2)cc1 | n | u | n | u | n | n[9.24 µM]
Cc1ccnc(NS(=O)(=O)c2ccc(NC(=O)c3nc(SC(C)C)ncc3Cl)cc2)n1 | x | u | x | n | x | x
CC(=O)Nc1cccc(OCC(O)Cn2c(C)nc3ccccc32)c1 (stereo not drawn) | n | 16.4µM | n | u | x | n
NC(Cc1ccc(C(F)(F)F)cc1)c1csc(NC(=O)Nc2ccccc2Cl)n1 (stereo not drawn) | -72 | 21µM | u | u | x | 15µM
CSc1nc2sc3c(c2c(=O)n1-c1ccc(F)c(Cl)c1)CCN(C(C)=O)C3 | x | n | x | n | x | x
CC(C)[C@H](NC(=O)Nc1cccc(C(F)(F)F)c1)C(=O)O | n | n | n | n | n | n
O=C(COc1coc(CN2CCCc3ccccc32)cc1=O)Nc1ccccc1 | n | 5.8µM | n | u | n | n
O=S(=O)(Cc1ccccc1)N1CCCC(c2nc(-c3ccc(F)cc3)no2)C1 (stereo not drawn) | n | 18µM | n | n | x | n[9.24 µM]
O=C(NCCCN1CCOCC1)C(=O)NCC1OCCN1S(=O)(=O)c1ccc(Cl)cc1 (stereo not drawn) | n | u | n | n | x | n
CCOC(=O)c1cnc2ccc(C)cc2c1NCCc1ccc(OC)c(OC)c1 | x | 15µM | x | 15µM | x | x
Nc1ncnc2c1ncn2[C@@H]1O[C@H](C(=O)NCc2ccc(OC(F)(F)F)cc2)[C@@H](O)[C@H]1O | n | n | n | n | x | n
CS(=O)(=O)N1CCN(c2ccc([N+](=O)[O-])c(NCc3ccccc3)c2)CC1 | n | u | n | u | n | n
O=C(CSc1ccc(Cl)cc1)Nc1ccc(N2CCN(C(=O)c3ccc(Cl)cc3)CC2)cc1 | n | 15µM | u | 18µM | x | n
O=C1c2cc(S(=O)(=O)N3CCOCC3)ccc2-c2ccc(S(=O)(=O)N3CCOCC3)cc21 | x | n | x | n | x | x
Cc1ccc(Cl)cc1NC(=O)Cn1c(=O)cc(C)c2c(C)nn(C)c21 | x | u | x | 12µM | x | x
